Experimental data published in PubChem BioAssay (EPA / NIEHS).
Some compounds were tested as several samples or in several runs, with calls that do not always agree. The source made the active and inactive calls. Rule for the calls: active = hit-call score of the fitted dose curve at least 0.9, where 1 is the maximum; inactive = score below 0.9.

assay: ATG_TCF_b_cat_CIS: Attagene CIS-FACTORIAL HepG2 Assay for human T-Cell-Factor with beta-catenin (TCF/b-cat) (AID 2282965); details: HepG2 TCF/beta-catenin cis-reporter transcription, actives raise or lower the signal
Method: ATG_CIS is a cell-based, multiplexed-readout assay that uses HepG2, a human liver cell line, with measurements taken at 24 hours after chemical dosing in a 24-well plate.ATG_TCF_b_cat_CIS is one of 52 assay component(s) measured or calculated from the ATG_CIS assay. It is designed to make measurements of mRNA induction, a form of inducible reporter, as detected with fluorescence intensity signals by Reverse transcription polymerase chain reaction (RT-PCR) and Capillary electrophoresis technology.Data from the assay component ATG_TCF_b_cat_CIS was analyzed into 1 assay endpoint. This assay endpoint, ATG_TCF_b_cat_CIS, was analyzed with bidirectional fitting relative to DMSO as the negative control and baseline of activity. Using a type of inducible reporter, measures of mRNA for gain or loss-of-signal activity can be used to understand the reporter gene at the transcription factor-level as they relate to the gene TCF7 and TCF7L2 and LEF1 and TCF7L1. Furthermore, this assay endpoint can be referred to as a primary readout, because this assay has produced multiple assay endpoints where this one serves a reporter gene function. To generalize the intended target to other relatable targets, this assay endpoint is annotated to the dna binding intended target family, where the subfamily is HMG box protein.
Human liver HepG2 cells are transiently transfected with multiple reporter transcription units (MRTUs) in 6-well plates using FuGene 6 reagent (Roche; 3 ml FuGene/1 mg DNA). The MRTU constructs are regulated by a cis-regulating element (promoter). […] A major difference between the CIS and TRANS system is that in CIS activities of endogenous TFs are measured, whereas the TRANS assay evaluates changes in activities of exogenous, chimeric NR-Gal4 proteins. […] At the end of 24 hour incubation, total RNA was isolated using TriZol reagent (Invitrogen). The isolated RNA is then reverse-transcribed using oligo(dT) primer and Mo-MLV reverse transcriptase (Invitrogen) with DNAse I (Ambion) treatment for 30 min. The one-tenth of the produced cDNA was amplified by PCR using Taq DNA polymerase (Invitrogen) and two reporter sequence-specific primers. The PCR products were fluorescently labeled by primer extension with 6-arboxyfluorescein (6-FAM) 5'-labeled reporter sequence-specific primer (2 min at 95 C, 20 s at 68 C and 10 min at 72 C) and these products were digested with 5U of HpaI (New England Biolabs) for 2h at 37 C. The fragments were purified using Qiaquick PCR columns (Qiagen), analyzed on an ABI 3130xL genetic analyzer (Applied Biosystems) with peak positions identified by using a set of X-rhodamine (ROX)-labeled MapMarker1000 molecular weight standards (BioVentures). The raw capillary electrophoresis data was processed using Attagraph software (Attagene).

SMILES	outcome	AC50
OCC(c1ccc(Cl)cc1)c1ccc(Cl)cc1	inactive	–
C[As+](C)(C)CC(=O)[O-]	inactive	–
C=CC(=O)OCC(COC(=O)C=C)(COC(=O)C=C)COC(=O)C=C	–	8.6 µM (active)
C=C(C)[C@@H]1CC=C(C=O)CC1	inactive	–
CC(C)=CC1C(C(=O)OCc2cccc(Oc3ccccc3)c2)C1(C)C (stereo not given)	inactive	–
O=S1OC[C@@H]2[C@H](CO1)[C@]1(Cl)C(Cl)=C(Cl)[C@@]2(Cl)C1(Cl)Cl (stereo not given in full)	inactive	–
O=C(NC(=O)c1c(F)cccc1F)Nc1ccc(Cl)cc1	inactive	–
O=[N+]([O-])c1cccc2ccccc12	inactive	–
N#CCC#N	inactive	–
CCOP(=O)(OCC)OC(=CCl)c1ccc(Cl)cc1Cl	inactive	–
O=[N+]([O-])c1c2ccccc2cc2ccccc12	inactive	–
C=CCOC(N)=O	inactive	–
ClCCN1CCOCC1	inactive	–
c1cc[c]([Sb]([c]2ccccc2)[c]2ccccc2)cc1	inactive	–
O=C(CBr)c1ccc(O)cc1	inactive	–
CCCCCCCCCCCCBr	inactive	–
O=c1nc(O)n(Cl)c(=O)n1Cl	inactive	–
O=C(NC(=O)c1c(F)cccc1F)Nc1cc(Cl)c(OC(F)(F)C(F)C(F)(F)F)cc1Cl (stereo not given)	inactive	–
Nc1ccc(N)cc1	inactive	27.7 µM (active)
CC(c1ccc(O)cc1)c1ccc(O)cc1	inactive	–

SMILES	outcome	AC50
O=c1[nH]c(=O)n(Cl)c(=O)n1Cl	inactive	–
C[N+](C)(C)Cc1ccccc1	inactive	–
c1ccc2sc(SNC3CCCCC3)nc2c1	inactive	–
O=C(NC(=O)c1c(F)cccc1F)Nc1cc(Cl)c(F)c(Cl)c1F	inactive	–
C[C@]12CC[C@@H](O)C[C@@H]1CC[C@@H]1[C@@H]2CC[C@]2(C)C(=O)CC[C@@H]12	inactive	–
CCOC(=O)OC1=C(c2cc(C)ccc2C)C(=O)NC12CCC(OC)CC2 (stereo not given)	inactive	–
CN(C1CCCCC1)C1CCCCC1	inactive	–
Clc1cccc(Cl)c1Cl	inactive	–
CN(C)c1ccc(N=O)cc1	inactive	–
CCCCC(CC)C(=O)Cl (stereo not given)	inactive	–
CC(C)(C)c1ccc(CCOc2ncnc3ccccc23)cc1	inactive	–
CC(=O)CN(CC(C)=O)N=O	inactive	–
COc1ccc(N)cc1	inactive	–
O=C(O)c1cc(I)cc(I)c1I	inactive	–
CCN(N=O)C(N)=O	inactive	–
Cl[C@H]1OCCO[C@@H]1Cl	inactive	–
CCC[CH2][Sn]([Cl])([Cl])[CH2]CCC	–	1.82 µM (active)
CC(O)(CS(=O)(=O)c1ccc(F)cc1)C(=O)Nc1ccc(C#N)c(C(F)(F)F)c1 (stereo not given)	inactive	–
ClCCCCl	inactive	–
